Most compounds without a hit are left out; they make up all but 3.7% or so of the library.
BoNT F protease: BoNT F light chain protease inhibition. inhibition, % at 10 µM. 360,000 compounds, 0.22% hits. Multiplex microsphere protease cleavage assay, flow cytometry. AID 588497; in the data active means inhibition above about 35%, passing the limit was not always enough; inconclusive means no clear call, values can overlap the other calls; further: plate controls were buffer without enzyme for full effect and enzyme alone for no effect
MazF activator: activators of E. coli MazEF toxin-antitoxin RNase; P0AE70; FAM/BHQ RNA-DNA oligo cleavage fluorescence, 5 h; activation, % at 20 µM; 350,000 compounds, 0.32% hits; in the data active means activation above about 50%
Bead autofluor: compound fluorescence in toxin protease inhibitor counterscreen; compound autofluorescence counterscreen, microsphere flow cytometry; active compounds read high; fluorescence intensity (test concentration not listed); 360,000 compounds, 3.1% hits; AID 624483; in the data active means fluorescence intensity above about 16000; inconclusive means no clear call, values can overlap the other calls
BoNT A protease: BoNT A light chain protease inhibition | 360,000 compounds, 0.17% hits | multiplex microsphere protease substrate cleavage, flow cytometry | inhibition, % at 10 µM; further: plate controls were buffer without enzyme for full effect and enzyme alone for no effect
Anthrax LF prot: blocks Bacillus anthracis lethal factor protease; AID 588501; P15917; multiplex microsphere protease cleavage assay, LF; 360,000 compounds, 0.12% hits; inhibition, % at 10 µM; further: plate controls were buffer without enzyme for full effect and enzyme alone for no effect
Target sequence (P15917 whole entry, looked up): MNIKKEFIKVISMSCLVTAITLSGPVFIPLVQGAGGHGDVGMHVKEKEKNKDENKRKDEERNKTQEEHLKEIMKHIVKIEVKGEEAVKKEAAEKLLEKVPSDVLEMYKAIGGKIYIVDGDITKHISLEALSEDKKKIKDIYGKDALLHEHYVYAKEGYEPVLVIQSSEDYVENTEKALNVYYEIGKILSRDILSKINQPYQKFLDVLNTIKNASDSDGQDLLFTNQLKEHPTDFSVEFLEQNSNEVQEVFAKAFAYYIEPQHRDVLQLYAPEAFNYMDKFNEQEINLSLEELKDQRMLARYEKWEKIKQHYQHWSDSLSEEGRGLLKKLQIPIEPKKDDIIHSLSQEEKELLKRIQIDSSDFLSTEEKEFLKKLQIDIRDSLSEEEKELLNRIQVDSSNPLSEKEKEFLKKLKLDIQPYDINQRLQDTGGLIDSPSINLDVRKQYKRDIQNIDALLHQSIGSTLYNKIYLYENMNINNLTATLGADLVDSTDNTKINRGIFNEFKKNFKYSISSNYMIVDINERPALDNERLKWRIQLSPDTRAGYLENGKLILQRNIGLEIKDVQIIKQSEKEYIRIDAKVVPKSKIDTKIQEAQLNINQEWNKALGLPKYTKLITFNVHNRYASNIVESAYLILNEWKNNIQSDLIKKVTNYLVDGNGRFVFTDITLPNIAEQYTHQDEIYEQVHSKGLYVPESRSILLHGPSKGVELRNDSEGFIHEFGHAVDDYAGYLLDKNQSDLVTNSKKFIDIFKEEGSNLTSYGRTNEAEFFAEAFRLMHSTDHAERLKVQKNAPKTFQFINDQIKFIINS
The depositor's hits bear a star; ? = inconclusive; nt = no result shown. Unless noted, no stated cut-off is given here; in the data, active means inhibition above about 30%; inconclusive means no clear call, values can overlap the other calls; inactive means below that.

SMILES	BoNT F protease	MazF activator	Bead autofluor	BoNT A protease	Anthrax LF prot
CC(C#N)On1c(SC(C)C#N)nc2ccccc2c1=O (stereo unspecified)	-5.8	10.2	25088*	-3.7	-3.6
COC(=O)[C@H](CC(C)C)NS(=O)(=O)c1ccc(F)cc1Br	3.9	5.6	3653	0.3	0.8
CC(C)CN(CCCNC(=O)CN1N=C(c2ccc(Cl)cc2)CCC1=O)CC(C)C	1.0	-3.2	3775	-0.1	-4.4
CC(C)c1ccc(NC(=O)CSc2nnc(-c3ccccn3)n2C)cc1	16.7	7.6	9510	-0.3	8.0
C/C(=N\Nc1ncnc2sc(C)c(C)c12)c1ccccn1	39.8*	-60.8	9536	40.4*	18.7
COc1ccc(C(C(=O)NC2CCCC2)N(C(=O)c2snc(-c3ccc(F)cc3)c2N)c2cccc(F)c2)cc1 (stereo unspecified)	-0.9	-20.0	23994*	-1.5	-2.0
CCCn1nc(NC(=O)c2ccncc2)c2cc3ccccc3nc21	-6.4	9.4	5760	0.2	-6.1
C=CCOC(=O)C1CC=CCC1C(=O)Oc1ccc(F)cc1F (stereo unspecified)	-3.1	-4.0	24043*	?	-3.4
O=C(Nc1cccc(C(F)(F)F)c1)c1cccn(Cc2ccc3c(c2)OC(F)(F)O3)c1=O	-2.0	3.7	20449*	-1.5	-0.4
NC(=O)c1cnn(C2CCS(=O)(=O)C2)c1 (stereo unspecified)	-9.6	-1.9	2589	-1.2	1.1
Cc1ccc(-c2noc(CSc3nnc(Cc4cccs4)n3-c3ccccc3)n2)cc1	-0.3	3.0	6099	-1.0	1.3
COc1cc(OC)c(OC)cc1CNC(=O)c1ccc(S(=O)(=O)N2CCCCC2)cc1	nt	6.2	nt	nt	nt
CCOC(=O)c1sc(NC(=O)CSc2nnc(C)s2)c(C(=O)OCC)c1C	2.0	6.7	22787*	1.1	-0.1
Cc1cc(C)n2nc(C(=O)N3CCCC(N4CCN(c5ccccc5C)CC4)C3)cc2n1 (stereo unspecified)	7.6	6.6	5872	0.4	0.3
COc1cc(C2SCC(=O)Nc3c2c(C)nn3-c2ccccc2)cc(OC)c1OC (stereo unspecified)	3.7	2.8	19341*	2.8	-1.9
CN(C)CCNC(=S)Nc1cccc(Cl)c1	-1.5	8.3	23002*	-1.1	-0.9
O=C(CSc1nnc(NC2CCCCC2)s1)Nc1ccc(N2CCOCC2)cc1	2.0	-0.3	22057*	1.1	0.9
CCn1cc(C(=O)C(F)(F)F)c2ccccc21	2.1	-2.7	22281*	1.3	0.2
CC1(C)CC(=O)C=C(c2ccc(F)nc2)C1	1.0	-4.4	2960	0.7	1.7
Cn1c(=O)c2sccc2n2c(CCCC(=O)Nc3ccc(F)cc3F)nnc12	7.6	3.8	3609	1.0	-1.3
O=C(CSc1nnc(-c2ccncc2)n1CC1CCCO1)Nc1cccc(O)c1 (stereo unspecified)	2.6	-7.1	22751*	1.4	-3.7
COc1ccc(NC(=O)Cn2c(=O)n(-c3ccc(OC)cc3OC)c(=O)c3c(C)c(C)sc32)cc1	-17.1	1.0	2607	-1.5	-1.8
CC1CCC/C(=C\Nc2ccc3c(c2)OCO3)C1=O (stereo unspecified)	-10.8	-11.0	22454*	0.0	-6.0
COc1cccc(N2CCN(C(=O)C3CCN(S(=O)(=O)c4cccs4)CC3)CC2)c1	-1.1	1.8	3435	0.3	-3.7
Cc1ccc(NC(=O)CCc2ccc(S(=O)(=O)N3CCOCC3)cc2)c(C)c1	3.4	9.6	20854*	?	-7.8
SMILES	BoNT F protease	MazF activator	Bead autofluor	BoNT A protease	Anthrax LF prot
COC(=O)[C@H](C)NC(=O)NCc1ccco1	1.2	-3.6	20251*	1.0	0.9
CCC(=O)c1cc2c(cc1NC(=O)c1ccc(C)cc1)OCCO2	4.9	-11.6	20255*	?	-0.4
CCn1cc(C(=O)c2cccs2)c2ccccc21	-3.6	0.8	16945*	-3.9	-8.6
CC(=O)Nc1ccc(S(=O)(=O)Nc2nnc(C(C)C)s2)cc1	-2.7	2.4	16628*	-0.2	-2.1
CCCSc1nnc2n(N)c(=O)c3ccccc3n12	-1.0	0.5	22548*	0.1	2.2
Cn1nc(C(C)(C)C)cc1C(=O)NCc1ccc(N2CCCC2=O)cc1	0.1	-6.7	23561*	?	-3.9
O=C(Nc1ccc(Br)cc1)c1cccnc1N1CCOCC1	-4.9	0.9	5509	-0.9	-5.4
CN(C)S(=O)(=O)N(CC(=O)Nc1ccc2ccccc2c1)c1ccccc1	-20.3	-3.7	3083	-0.9	-2.3
N#C/C(C(=O)c1ccccc1)=C1/CCCN1	-0.6	6.6	23223*	-1.7	-3.2
CCC(=NCc1ccco1)c1c(O)n(C)c(=O)n(C)c1=O	-5.2	6.7	6187	-0.1	-5.3
Nc1ccn(Cc2ccc(F)cc2)n1	-0.5	0.1	4705	-0.6	3.9
COc1ccc(NC(=O)c2oc3ccccc3c2C)c(OC)c1	-3.3	11.6	22634*	?	-0.1
CCOc1ccc2oc(C(=O)Nc3cc(C)ccn3)c(C)c2c1	nt	-1.7	nt	nt	nt
Cc1cc(OC(=O)c2cc([N+](=O)[O-])ccc2Cl)c([N+](=O)[O-])c(=O)[nH]1	-1.9	-3.4	5649	-0.1	3.7
O=C(Nc1ccc(F)cc1F)c1ccc(-n2cccn2)c([N+](=O)[O-])c1	2.1	-0.3	3500	1.8	-3.0
CC(=O)Nc1ccc(S(=O)(=O)Nc2nnc(C)s2)cc1	-3.4	5.7	4139	-0.3	1.9
Cn1cccc1C(=O)OCC(=O)c1c[nH]c2ccccc12	3.1	9.5	4120	0.5	-2.2
CCc1cccc(Oc2nn[nH]n2)c1	-3.6	5.3	24949*	-2.6	0.3
C=CCNC(=O)c1ccc(N(C)S(=O)(=O)c2ccc(OC)cc2)cc1	-3.8	4.8	16765*	-1.5	-0.4
CCN(CC)c1ccc(/C=c2/sc3nnc(-c4ccccc4C)n3c2=O)cc1	18.9	-276.0	14577	20.2	21.4
Cc1cccc(NC(=O)COc2ccccc2)c1	-14.5	0.1	26330*	-10.9	-0.9
CCCc1cc(=O)n2[nH]c(-c3ccco3)nc2n1	0.1	-5.0	23273*	-0.7	-2.1
CCOC(=O)c1cnn(-c2nc(-c3cccc(F)c3)cs2)c1C(F)(F)F	-2.4	-10.3	19380*	1.8	-3.2
O=S(=O)(c1ccc(Cl)c(C(F)(F)F)c1)N1CCN(CC(O)COc2ccccc2F)CC1 (stereo unspecified)	2.0	-7.8	3943	-3.3	-7.4
COc1ccc(S(=O)(=O)N(C(C)=O)c2ccc3oc(=O)sc3c2)cc1	1.4	-3.2	20711*	-0.6	1.4
CC1CC(C)CN(c2ccc(-n3cnnn3)cc2[N+](=O)[O-])C1 (stereo unspecified)	-4.9	-4.7	2661	0.0	-2.1
Cc1cc(C)c(NC(=O)CN2C(=O)NC3(CCCCC3)C2=O)c(C)c1	0.4	8.3	20379*	0.7	-0.4
COc1ccc(CN2CCN(C(=O)c3cc(OC)c(OC)c(OC)c3)CC2)cc1OC	6.3	4.8	22314*	?	-3.6
CCOC(=O)Nc1ccc2c(C)cc(=O)oc2c1	-4.6	3.4	16452*	-1.8	-3.8
COc1ccccc1C1=NOC(C)(c2nnc(-c3cccc(Cl)c3)o2)C1 (stereo unspecified)	-8.9	2.1	2898	-0.4	3.9

From PubChem
